In ChEMBL document CHEMBL1961873, “Compounds: GSK PKIS; Assays: Nanosyn kinase panel” (2012):

Legend:
[1] = biological target: Serine/threonine-protein kinase PAK 6 (Homo sapiens) (UniProt Q9NQU5); conditions: at 1 µM;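 further: values are mean percent inhibition of PAK6 kinase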
[2] = system: Tyrosine-protein kinase ABL1 (Homo sapiens), P00519 [E255K]; conditions: at 0.1 µM
[3] = system: Tyrosine-protein kinase ABL1 (Homo sapiens), P00519 [E255K]; conditions: at 1 µM
[4] = system: Tyrosine-protein kinase ABL1 (Homo sapiens), P00519 [H396P]; conditions: at 0.1 µM
[5] = system: Tyrosine-protein kinase ABL1 (Homo sapiens), P00519 [H396P]; conditions: at 1 µM
[6] = system: Tyrosine-protein kinase ABL1 (Homo sapiens), P00519 [M351T]; conditions: at 0.1 µM
[7] = system: Tyrosine-protein kinase ABL1 (Homo sapiens), P00519 [M351T]; conditions: at 1 µM
[8] = system: Tyrosine-protein kinase ABL1 (Homo sapiens), P00519 [Q252H]; conditions: at 0.1 µM
[9] = system: Tyrosine-protein kinase ABL1 (Homo sapiens), P00519 [Q252H]; conditions: at 1 µM
[10] = system: Tyrosine-protein kinase ABL1 (Homo sapiens), P00519 [T315I]; conditions: at 0.1 µM

Serine/threonine-protein kinase PAK 6 (Homo sapiens), sequence (Q9NQU5 whole entry, looked up): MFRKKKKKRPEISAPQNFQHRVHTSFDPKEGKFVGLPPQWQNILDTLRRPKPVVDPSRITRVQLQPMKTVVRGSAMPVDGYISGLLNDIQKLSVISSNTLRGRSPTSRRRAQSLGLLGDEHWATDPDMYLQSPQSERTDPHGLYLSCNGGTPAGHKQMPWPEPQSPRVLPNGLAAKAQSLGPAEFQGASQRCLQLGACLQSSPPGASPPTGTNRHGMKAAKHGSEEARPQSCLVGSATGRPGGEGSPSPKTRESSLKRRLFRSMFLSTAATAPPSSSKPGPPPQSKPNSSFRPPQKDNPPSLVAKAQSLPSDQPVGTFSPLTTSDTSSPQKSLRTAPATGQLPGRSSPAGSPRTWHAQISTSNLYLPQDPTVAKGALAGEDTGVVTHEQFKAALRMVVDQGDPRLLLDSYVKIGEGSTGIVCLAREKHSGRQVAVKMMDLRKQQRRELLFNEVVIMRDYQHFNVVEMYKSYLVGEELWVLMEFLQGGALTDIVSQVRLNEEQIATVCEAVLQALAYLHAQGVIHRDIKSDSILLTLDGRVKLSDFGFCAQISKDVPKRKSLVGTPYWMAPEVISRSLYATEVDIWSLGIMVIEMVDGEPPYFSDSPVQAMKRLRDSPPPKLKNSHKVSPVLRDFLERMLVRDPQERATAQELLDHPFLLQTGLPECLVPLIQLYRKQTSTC

SMILES | inhibition [1] | inhibition [2] | inhibition [3] | inhibition [4] | inhibition [5] | inhibition [6] | inhibition [7] | inhibition [8] | inhibition [9] | inhibition [10]
O=C(Nc1n[nH]c2cc(-c3cc(F)ccc3F)ccc12)C1CC1 | -0.43% | 8.07% | 31.4% | 13.8% | 52.2% | 13% | 53.8% | 8.73% | 35.5% | 23.3%
FC(F)(F)c1cccc(Nc2nccc(-c3cnn4nc(-c5ccccc5)ccc34)n2)c1 | -5.84% | 0.92% | 2.38% | -0.38% | 4.75% | -1.63% | 2.9% | 1.86% | 5.75% | -0.65%
NS(=O)(=O)c1ccc(N/N=C2\C(=O)Nc3ccc(C(=O)NCCCn4ccnc4)cc32)cc1 |  | 5.15% | 10.9% | 5.17% | 14.3% | 0.91% | 14.2% | 5.21% | 13.1% | 3.66%
COc1cc(Nc2ncc(-c3ccccc3)o2)cc(OC)c1OC |  | 5.32% | 36.8% | 12.7% | 61.5% | 14.3% | 61.2% | 11.2% | 57.7% | 1.79%
COc1cc2ncn(-c3cc(OCCc4ccccc4)c(C(N)=O)s3)c2cc1OC | -0.86% | -1.76% | 6.39% | 2.33% | 10.4% | -0.05% | 11.6% | 0.95% | 10.7% | 1.49%
O=C(Nc1ccc(Oc2ccc3[nH]c(NC(=O)c4ccccc4)nc3c2)cc1)Nc1cc(C(F)(F)F)ccc1F | 3.44% | 3.28% | 27% | 17% | 71% | 44.6% | 79.8% | 38.4% | 74.6% | 36.6%
Clc1ccc(CNc2nccc(-c3cnn4ncccc34)n2)cc1 | -0.19% | 4.07% | 3.72% | 4.81% | 5.52% | 4.62% | 3.11% | 2.33% | 6.07% | 0.52%
Cc1ccc(NC(=O)c2ccoc2)cc1-c1ccc(C(=O)NCC2CC2)cc1 | -2.77% | 1.13% | -0.37% | 3.08% | 2.07% | 0.71% | 1.82% | 2.29% | 0.64% | 2.05%
O=C1Nc2ccccc2/C1=C/Nc1ccc(-n2cncn2)cc1 |  | 1.9% | 9.03% | 2.67% | 13.3% | 1.55% | 14.5% | 3.88% | 13.4% | 3.25%
CN(c1ccc(NC(=O)Nc2c(Cl)cccc2Cl)cc1)c1ccnc(Nc2cccc(CS(C)(=O)=O)c2)n1 | 0.99% | 8.03% | 35.9% | 30% | 69.3% | 46.9% | 81.9% | 39.3% | 72.3% | 41.6%
NC(=O)c1cc(-c2ccncc2)cc(-c2ccccc2)c1N | -5.82% | 4.33% | 30.6% | 9.63% | 39.4% | 5.03% | 36.6% | 9.54% | 38.8% | 4.26%
NS(=O)(=O)c1ccc(N/N=C2\C(=O)Nc3ccc(-c4cnco4)cc32)cc1 | -6.6% | 1.82% | 7.02% | 3.45% | 15.5% | 0.98% | 17.7% | 3.05% | 13.3% | 0.71%
COc1cc(Nc2ncc3c(C)nc(-c4cccc(C(F)(F)F)c4)n3n2)cc(OC)c1OC | 11.2% | 2.21% | 7.54% | 5.06% | 12.7% | 1.36% | 10.8% | 4.02% | 13.4% | 3.13%
O=C(Nc1n[nH]c2nc(-c3ccco3)ccc12)C1CC1 | 3.45% | 2.26% | 5.68% | 3.89% | 10.4% | 4.48% | 15% | 4.58% | 9.24% | 2.66%
Cc1ccc(C(=O)NC(C)C)cc1-c1ccc(C(=O)NCC2CC2)cc1 |  | -0.92% | -0.81% | -1.54% | -1.16% | -0.95% | 1.25% | -2.61% | -1.55% | -1.99%
Fc1ccc(-c2nc3n(c2-c2ccncc2)CCS3)cc1 | -7.43% | 1.52% | 4.79% | 2.85% | 3.2% | 1.2% | 4.76% | 2.91% | 5.38% | 1.83%
COc1ccc2ncn(-c3cc(O[C@H](C)c4ccccc4Cl)c(C(N)=O)s3)c2c1 | 1.83% | 1.19% | 2.26% | 3.99% | 9.15% | 0.34% | 5.61% | 2.81% | 4.72% | 0.33%
O=C1NC(=O)C(c2cccc(Cl)c2)=C1Nc1ccc(Cl)c(C(=O)O)c1 | -4.4% | 1.78% | 3.24% | 2.08% | 6.18% | 2.29% | 5.05% | 2.43% | 4.98% | 1.3%
Fc1ccc(-c2ncn(C3CCNCC3)c2-c2ccnc(Oc3ccc(Oc4ccccc4)cc3)n2)cc1 | -1.92% | 1.84% | 2.14% | 2.93% | 3.2% | -0.2% | 0.05% | 1.63% | 2.88% | 0.61%
CS(=O)(=O)CCNCc1cc(-c2cc3c(Nc4ccc(OCc5cccc(F)c5)c(Cl)c4)ncnc3s2)cs1 |  | 2.18% | 4.04% | 4.45% | 5.71% | 2% | 5.07% | 4.77% | 6.1% | 4.15%
Cc1nnc(-c2ccc(C)c(-c3ccc(C(=O)NCc4ccc(Cl)cc4)cc3)c2)o1 |  | 2.64% | 6.05% | 3.3% | 11.6% | -1.14% | 1.63% | 2.54% | 4.45% | 2.23%
CCc1nccc2c1nc(-c1nonc1N)n2CC | -8.78% | -0.36% | 0.91% | 1.08% | 1.44% | -0.68% | 3.2% | 0.51% | 3.64% | -0.7%
COc1cc2ncn(-c3cc(OCc4cccs4)c(C(N)=O)s3)c2cc1OC | 11% | 2.64% | 29.8% | 10.9% | 51.6% | 7.47% | 50.4% | 8.78% | 46.3% | 12.2%
O=C1Nc2ccc(I)cc2C1=Cc1cc(Br)c(O)c(Br)c1 |  | 1.89% | 6.01% | 4.06% | 6.63% | 1% | 4.74% | 3.44% | 7.29% | 2.84%
CN(C)CCCNc1nccc(-c2c(-c3ccc(F)cc3)nn3cc(C(F)(F)F)ccc23)n1 | -4.04% | 1.96% | 5.43% | 4.54% | 4% | 4.09% | 3.29% | 3.28% | 5.19% | 1.28%
CN1CCN(CCCNc2nc3ccc(Oc4ccc(NC(=O)Nc5cc(C(F)(F)F)ccc5F)cc4)cc3[nH]2)CC1 | -3.76% | 0.07% | 4.6% | 0.89% | 15% | 14.3% | 45.5% | 12.8% | 48.1% | 16.6%
c1ccc(Oc2ccc(Nc3ncc(-c4ccccc4)o3)cc2)cc1 | -7.12% | 1.57% | 0.84% | 2.43% | 0.51% | 1.56% | 1.33% | 1.3% | 0.81% | 1.59%
N#Cc1ccc(Oc2nccc(-c3c(-c4ccc(F)cc4)ncn3C3CCNCC3)n2)cc1 | -7.23% | 2.37% | 3.79% | 3.91% | 5.59% | 2.13% | 4.25% | 4% | 6.46% | 3.62%
O=C(Nc1n[nH]c2cc(-c3ccccc3)ccc12)C1CC1 | -4.61% | 10.5% | 46.5% | 20.2% | 67.5% | 19.3% | 68.6% | 14% | 48.4% | 36.3%
